Test results from the supplement of paper PMC11732987, “Enantioselective OTUD7B fragment discovery through chemoproteomics screening and high-throughput optimisation” (Communications Chemistry, 2025).

Experiments:
Experiment in all cases: log2 ratio of Biotin-Ahx-Ub-VS probe labelling (fragment/DMSO); higher = less target engagement (more negative = stronger competition), active = hit call of the paper (q ≤ 0.05, log2 ratio ≤ -1)
Details in all cases: compound concentration: 200 uM; treatment time: 3 h
USP19 = biological target: T1, USP19 (UniProt O94966)
T1 sequence (whole entry): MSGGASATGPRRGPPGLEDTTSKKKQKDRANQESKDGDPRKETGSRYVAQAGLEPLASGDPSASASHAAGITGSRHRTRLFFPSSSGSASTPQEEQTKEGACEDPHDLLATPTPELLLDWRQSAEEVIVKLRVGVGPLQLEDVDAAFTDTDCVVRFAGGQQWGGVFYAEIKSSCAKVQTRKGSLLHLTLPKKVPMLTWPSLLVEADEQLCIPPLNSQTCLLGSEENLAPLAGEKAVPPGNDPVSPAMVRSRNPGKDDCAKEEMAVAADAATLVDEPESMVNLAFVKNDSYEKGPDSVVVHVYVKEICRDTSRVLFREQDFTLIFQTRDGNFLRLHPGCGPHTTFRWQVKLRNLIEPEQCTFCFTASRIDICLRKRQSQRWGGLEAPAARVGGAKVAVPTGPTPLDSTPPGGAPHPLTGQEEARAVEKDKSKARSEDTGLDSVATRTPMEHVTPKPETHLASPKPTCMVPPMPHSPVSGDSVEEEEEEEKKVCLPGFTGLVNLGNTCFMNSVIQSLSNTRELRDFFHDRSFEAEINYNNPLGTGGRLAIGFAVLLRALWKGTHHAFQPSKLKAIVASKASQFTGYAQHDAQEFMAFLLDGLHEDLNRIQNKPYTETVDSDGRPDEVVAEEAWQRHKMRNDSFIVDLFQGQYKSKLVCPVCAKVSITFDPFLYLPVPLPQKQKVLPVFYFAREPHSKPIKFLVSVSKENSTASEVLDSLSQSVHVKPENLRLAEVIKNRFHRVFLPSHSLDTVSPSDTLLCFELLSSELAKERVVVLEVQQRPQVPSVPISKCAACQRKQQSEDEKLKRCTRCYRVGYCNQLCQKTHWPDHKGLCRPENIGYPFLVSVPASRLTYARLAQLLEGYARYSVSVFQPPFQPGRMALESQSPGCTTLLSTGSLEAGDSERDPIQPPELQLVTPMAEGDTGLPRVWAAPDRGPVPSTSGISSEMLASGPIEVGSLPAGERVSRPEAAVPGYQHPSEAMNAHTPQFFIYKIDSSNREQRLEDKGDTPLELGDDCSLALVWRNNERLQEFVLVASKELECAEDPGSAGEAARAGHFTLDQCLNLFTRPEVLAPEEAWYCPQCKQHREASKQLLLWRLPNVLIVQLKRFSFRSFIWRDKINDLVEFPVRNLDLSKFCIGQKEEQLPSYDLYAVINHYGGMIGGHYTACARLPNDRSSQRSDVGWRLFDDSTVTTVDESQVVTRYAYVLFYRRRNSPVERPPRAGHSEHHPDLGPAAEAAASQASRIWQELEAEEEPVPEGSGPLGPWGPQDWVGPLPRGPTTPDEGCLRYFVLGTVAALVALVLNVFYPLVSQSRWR
Summary of the method: (§1)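 HEK293T lysate in Tris/CHAPS/IGEPAL buffer with protease inhibitors (495 µg per sample) was given fragment at 200 µM or vehicle for 3 h, in triplicate. It then received Biotin-Ahx-Ub-VS at 0.5 µM final for 1 h. Labelled DUBs were NeutrAvidin-enriched, digested with LysC and trypsin, and run by diaPASEF LC-MS/MS. Values are average log2 fragment/vehicle ratios by unpaired t-test on global-median-normalised Spectronaut quantities of proteins with ≥2 unique peptides.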

USP24 = USP24 (UniProt Q9UPU5)
Summary of the method: as §1

USP25 = biological target: T2, USP25 (UniProt Q9UHP3)
T2 sequence (whole entry): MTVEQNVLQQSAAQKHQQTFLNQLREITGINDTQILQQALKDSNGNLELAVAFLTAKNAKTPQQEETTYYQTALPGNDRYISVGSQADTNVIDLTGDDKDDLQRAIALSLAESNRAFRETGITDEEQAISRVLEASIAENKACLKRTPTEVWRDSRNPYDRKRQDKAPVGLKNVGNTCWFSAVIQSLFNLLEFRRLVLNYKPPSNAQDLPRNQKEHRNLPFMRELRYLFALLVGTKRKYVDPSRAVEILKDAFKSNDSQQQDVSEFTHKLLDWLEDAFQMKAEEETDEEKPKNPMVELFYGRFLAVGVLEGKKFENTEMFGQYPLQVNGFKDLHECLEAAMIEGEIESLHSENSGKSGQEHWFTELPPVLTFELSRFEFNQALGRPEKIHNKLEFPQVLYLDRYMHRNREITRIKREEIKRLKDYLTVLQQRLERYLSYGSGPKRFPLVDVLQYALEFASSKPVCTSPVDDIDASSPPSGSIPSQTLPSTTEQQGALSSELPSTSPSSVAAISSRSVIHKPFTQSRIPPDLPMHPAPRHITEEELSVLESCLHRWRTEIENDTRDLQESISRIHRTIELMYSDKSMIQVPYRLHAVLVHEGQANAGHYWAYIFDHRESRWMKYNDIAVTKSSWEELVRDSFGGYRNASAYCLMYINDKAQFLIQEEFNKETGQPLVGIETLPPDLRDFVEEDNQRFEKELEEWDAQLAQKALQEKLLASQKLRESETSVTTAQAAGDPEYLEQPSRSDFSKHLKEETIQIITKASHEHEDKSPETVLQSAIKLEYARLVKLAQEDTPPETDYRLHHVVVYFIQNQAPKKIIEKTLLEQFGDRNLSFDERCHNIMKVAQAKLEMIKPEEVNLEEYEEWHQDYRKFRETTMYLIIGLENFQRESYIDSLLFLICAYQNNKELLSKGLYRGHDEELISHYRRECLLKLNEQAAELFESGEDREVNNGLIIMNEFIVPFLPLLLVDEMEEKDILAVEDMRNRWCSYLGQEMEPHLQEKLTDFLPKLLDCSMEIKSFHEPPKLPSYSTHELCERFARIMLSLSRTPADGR
Summary of the method: as §1

USP28 = biological target: T3, USP28 (UniProt Q96RU2)
T3 sequence (whole entry): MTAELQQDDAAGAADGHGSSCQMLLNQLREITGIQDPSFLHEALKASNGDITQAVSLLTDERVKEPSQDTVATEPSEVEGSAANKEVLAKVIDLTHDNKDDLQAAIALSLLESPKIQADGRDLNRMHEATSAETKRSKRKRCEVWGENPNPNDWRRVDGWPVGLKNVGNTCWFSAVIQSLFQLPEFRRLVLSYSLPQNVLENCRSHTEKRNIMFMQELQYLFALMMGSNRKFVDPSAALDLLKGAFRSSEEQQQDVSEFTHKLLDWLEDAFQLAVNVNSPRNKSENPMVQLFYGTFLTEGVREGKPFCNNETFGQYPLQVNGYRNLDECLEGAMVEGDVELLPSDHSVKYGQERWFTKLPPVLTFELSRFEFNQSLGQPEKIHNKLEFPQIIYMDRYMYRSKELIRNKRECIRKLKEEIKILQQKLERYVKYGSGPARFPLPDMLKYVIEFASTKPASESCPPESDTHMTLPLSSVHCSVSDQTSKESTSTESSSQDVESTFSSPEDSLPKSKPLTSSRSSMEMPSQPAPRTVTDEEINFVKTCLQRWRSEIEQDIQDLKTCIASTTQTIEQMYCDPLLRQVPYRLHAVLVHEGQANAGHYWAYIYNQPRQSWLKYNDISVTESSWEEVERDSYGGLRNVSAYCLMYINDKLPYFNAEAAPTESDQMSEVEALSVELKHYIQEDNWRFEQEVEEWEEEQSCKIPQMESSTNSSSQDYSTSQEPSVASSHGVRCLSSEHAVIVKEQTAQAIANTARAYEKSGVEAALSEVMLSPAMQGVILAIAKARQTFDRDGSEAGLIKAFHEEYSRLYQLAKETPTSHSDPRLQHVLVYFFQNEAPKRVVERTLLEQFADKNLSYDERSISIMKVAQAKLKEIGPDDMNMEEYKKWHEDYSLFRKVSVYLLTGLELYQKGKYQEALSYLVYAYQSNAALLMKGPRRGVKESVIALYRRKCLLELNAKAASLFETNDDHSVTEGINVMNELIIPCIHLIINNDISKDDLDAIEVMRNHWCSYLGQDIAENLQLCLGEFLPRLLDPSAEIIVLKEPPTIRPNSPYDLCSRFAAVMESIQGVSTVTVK
Summary of the method: as §1

Measured: log2 ratio of Biotin-Ahx-Ub-VS probe labelling

Sequence of USP24 (Q9UPU5 whole entry): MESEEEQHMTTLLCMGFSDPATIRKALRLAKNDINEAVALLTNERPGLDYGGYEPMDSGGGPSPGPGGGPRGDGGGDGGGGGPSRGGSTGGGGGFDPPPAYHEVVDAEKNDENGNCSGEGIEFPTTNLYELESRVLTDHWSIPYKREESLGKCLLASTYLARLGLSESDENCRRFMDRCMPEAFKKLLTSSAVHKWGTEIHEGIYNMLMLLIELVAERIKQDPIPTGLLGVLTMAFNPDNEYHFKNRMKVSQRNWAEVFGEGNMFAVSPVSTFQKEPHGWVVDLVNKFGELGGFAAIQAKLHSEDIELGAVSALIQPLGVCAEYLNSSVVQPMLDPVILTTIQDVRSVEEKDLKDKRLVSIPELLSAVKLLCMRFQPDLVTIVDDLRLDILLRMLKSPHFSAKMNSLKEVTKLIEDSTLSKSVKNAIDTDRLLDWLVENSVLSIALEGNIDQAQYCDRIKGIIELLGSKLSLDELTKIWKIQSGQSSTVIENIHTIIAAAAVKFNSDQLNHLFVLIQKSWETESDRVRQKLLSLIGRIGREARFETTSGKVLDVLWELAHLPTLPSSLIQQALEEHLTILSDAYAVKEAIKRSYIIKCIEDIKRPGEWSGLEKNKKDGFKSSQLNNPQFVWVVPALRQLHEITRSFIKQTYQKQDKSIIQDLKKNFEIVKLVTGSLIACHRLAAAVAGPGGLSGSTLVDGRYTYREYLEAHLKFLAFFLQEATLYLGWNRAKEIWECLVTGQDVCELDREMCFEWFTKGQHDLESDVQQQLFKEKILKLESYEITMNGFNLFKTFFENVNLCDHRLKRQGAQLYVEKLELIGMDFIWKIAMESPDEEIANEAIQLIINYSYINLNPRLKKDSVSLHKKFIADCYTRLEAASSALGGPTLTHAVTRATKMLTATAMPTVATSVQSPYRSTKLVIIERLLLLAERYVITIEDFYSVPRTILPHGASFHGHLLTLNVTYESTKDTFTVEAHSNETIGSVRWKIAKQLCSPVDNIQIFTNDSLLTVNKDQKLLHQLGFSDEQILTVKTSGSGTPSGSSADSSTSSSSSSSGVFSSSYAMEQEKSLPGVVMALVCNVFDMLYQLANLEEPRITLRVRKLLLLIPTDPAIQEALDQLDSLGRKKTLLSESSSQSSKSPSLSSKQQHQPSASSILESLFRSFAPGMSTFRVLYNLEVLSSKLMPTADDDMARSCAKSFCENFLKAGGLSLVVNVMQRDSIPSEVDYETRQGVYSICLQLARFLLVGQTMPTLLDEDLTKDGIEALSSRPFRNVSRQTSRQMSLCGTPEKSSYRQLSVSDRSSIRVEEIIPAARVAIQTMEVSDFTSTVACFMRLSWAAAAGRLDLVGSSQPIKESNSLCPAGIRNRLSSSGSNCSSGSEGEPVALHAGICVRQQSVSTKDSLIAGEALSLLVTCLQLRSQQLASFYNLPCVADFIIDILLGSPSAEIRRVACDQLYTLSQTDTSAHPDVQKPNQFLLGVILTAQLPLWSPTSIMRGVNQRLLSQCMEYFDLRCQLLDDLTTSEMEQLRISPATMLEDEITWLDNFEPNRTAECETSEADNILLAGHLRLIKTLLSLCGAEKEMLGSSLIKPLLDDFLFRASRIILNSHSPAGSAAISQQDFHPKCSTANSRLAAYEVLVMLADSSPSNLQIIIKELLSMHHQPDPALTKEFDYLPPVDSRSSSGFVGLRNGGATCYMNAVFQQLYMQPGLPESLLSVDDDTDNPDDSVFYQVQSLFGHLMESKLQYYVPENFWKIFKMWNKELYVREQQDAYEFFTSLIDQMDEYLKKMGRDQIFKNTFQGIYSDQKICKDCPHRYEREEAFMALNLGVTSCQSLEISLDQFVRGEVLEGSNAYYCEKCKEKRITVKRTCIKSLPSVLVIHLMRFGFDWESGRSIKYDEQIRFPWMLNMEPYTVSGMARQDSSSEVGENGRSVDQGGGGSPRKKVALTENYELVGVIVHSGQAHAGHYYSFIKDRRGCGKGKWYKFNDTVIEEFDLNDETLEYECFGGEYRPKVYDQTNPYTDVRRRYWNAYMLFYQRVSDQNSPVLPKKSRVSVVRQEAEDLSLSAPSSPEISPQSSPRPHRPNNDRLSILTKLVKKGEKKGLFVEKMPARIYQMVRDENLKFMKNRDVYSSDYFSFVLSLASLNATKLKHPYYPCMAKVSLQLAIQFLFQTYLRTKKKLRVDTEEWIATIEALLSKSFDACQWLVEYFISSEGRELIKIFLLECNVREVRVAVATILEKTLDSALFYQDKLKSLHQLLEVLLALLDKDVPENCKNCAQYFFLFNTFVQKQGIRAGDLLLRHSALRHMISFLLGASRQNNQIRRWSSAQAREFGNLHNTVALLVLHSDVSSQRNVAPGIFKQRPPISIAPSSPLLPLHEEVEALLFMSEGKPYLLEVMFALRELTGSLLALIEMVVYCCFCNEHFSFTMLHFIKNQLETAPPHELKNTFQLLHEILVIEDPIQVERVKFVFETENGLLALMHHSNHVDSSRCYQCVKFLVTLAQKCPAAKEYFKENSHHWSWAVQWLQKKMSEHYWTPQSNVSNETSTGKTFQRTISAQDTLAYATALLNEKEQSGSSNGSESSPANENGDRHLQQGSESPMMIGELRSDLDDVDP

O=C(CCl)N1CCCC1c1ccsc1 (centres undefined)
inactive: USP19 -0.475 | USP24 -0.738 | USP25 -0.456 | USP28 -0.704
